# Assay outcomes from PubChem BioAssay.
# HCMV inh: human cytomegalovirus inhibition. HFF cells, HCMV-luciferase reporter, 72 h; stronger effect = lower value. actives 4.5% (n = 410,000). activity change, negative = inhibition, % at 57.5 µM; in the data active means activity change below about -60%; inconclusive means no clear call, values can overlap the other calls; inactive means above about -39%
#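 Two-dose cell screen: HFF monolayers treated with compounds and infected with luciferase-expressing HCMV at 1 PFU/cell, 72 h at 37C, then lysed for luciferase measurement.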
# Lassa entry inh: blocks Lassa virus binding to or entry into cells | Lassa virus pseudotype entry inhibition, cell reporter | Potency, µM (titrated, usually from 37.9 µM), without a hit: top-dose activity change, negative = inhibition, most hits filed as inhibitors | actives 1.2% (n = 300,000) | AID 540256; calls by dose curve; tested in HEK293 cells; further: potency means the concentration at half of the fitted maximal effect; nearly all actives have a fitted effect of over 50% in size
# HCV inhibitor: blocks hepatitis C virus; actives 3.4% (n = 340,000); Potency, µM (series often up to 41.8 µM), for the others: top-dose activity change, negative = inhibition, hits mostly inhibitors; Huh7.5.1 HCVcc-Cre infection, luciferase reporter, 44 h; further: potency means the concentration at half of the fitted maximal effect
#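 Whole-lifecycle infectious HCVcc-Cre system; cells 1,000/well, compound then virus (~0.5 moi) added 4 h after plating, 44 h culture. Luciferase read 15 sec following 15 min substrate incubation, room temp.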
# Pf growth 96h: P. falciparum growth inhibition at 96 hours; P. falciparum luciferase reporter growth, 96 h; Potency, µM (titrated, usually from 28.7 µM), for the others: at the top dose activity change, negative = inhibition, usual class: inhibitors; actives 6.9% (n = 320,000); AID 504834; further: potency means the concentration at half of the fitted maximal effect
#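 Delayed-death screen, second-generation endpoint: infected erythrocytes, 2% hematocrit, 0.05% parasitemia final; 96 hours at 37 C, 5% CO2; luciferase detection reagent; luminescence decrease equals reduced growth.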
# Marburg entry inh: blocks Marburg virus binding to or entry into cells. Marburg virus pseudotyped entry inhibition, cell reporter. Potency, µM (highest dose often 37.8 µM), inactives show at the highest dose activity change, negative = inhibition, hits mostly inhibitors. actives 1.8% (n = 300,000); calls by dose curve; tested in HEK293 cells; further: potency means the concentration at half of the fitted maximal effect
# Pf growth 48h: P. falciparum growth inhibition at 48 hours (one generation) | Potency, µM (top dose mostly 28.7 µM), for inactives: at the top dose activity change, negative = inhibition, actives largely listed as inhibitors | AID 504832 | actives 5.9% (n = 310,000) | P. falciparum luciferase growth in erythrocytes, 48 h; further: potency means the concentration at half of the fitted maximal effect
#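 Here the parasites carry a stable luciferase gene and grow inside erythrocytes in Albumax-based RPMI medium with compound for one erythrocytic cycle. Activity is scored as loss of luminescent signal.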
# * = called active by the depositor; ? = inconclusive; . = not tested or not shown; [ ] = remark or other dose. Sampled rows, rich in hits. Any-hit rate of the full collection: about 14%. Unless noted, the call rests on the fitted dose curve; in most records, active means well fitted inhibition curve with a large enough effect; inconclusive means small, poorly fitted or top-dose-only effect, or another doubt; inactive means no such curve, though single readings can be large or run the other way. On the % scale 0 is the no-effect control and ±100 the full control effect.
SMILES,HCMV inh,Lassa entry inh,HCV inhibitor,Pf growth 96h,Marburg entry inh,Pf growth 48h
C/C(N)=C(/C#N)C(=O)COC(=O)Cc1coc2ccc3ccccc3c12,-68*,-7%,-22%,-17%,?,-18%
CCc1nc(OCc2ccccc2)c2sc3nc4c(cc3c2n1)COC(C)(C)C4,-25,22%[14.3 µM],.,-17%,16µM*,.
CCC[C@H]1[C@@H](NS(=O)(=O)c2ccc([N+](=O)[O-])cc2)CC[C@@]23CCCN2C(=O)CCC[C@@H]13,-7,.,.,.,.,.
NC(=O)COC(=O)CC12CC3CC(CC(Br)(C3)C1)C2,-11,10%[46.1 µM],6%,19%,-1%[46.1 µM],-7%
N#CCOc1nc(N2CCCCC2)nc(N2CCCCC2)n1,-37,.,14µM*,30%,.,3%
CCc1cc2c(=O)c(-c3nc4ccccc4n3C)c(C)oc2c(CN2CCN(C)CC2)c1O,.,.,4%,.,.,?
COc1cccc(N2CCN(Cc3nnc(-c4ccc5c(c4)OCO5)o3)CC2)c1,4,3%[46.1 µM],.,.,-10%[46.1 µM],.
CN(Cc1ccccc1)C(=O)c1ccc(Nc2nc(C(N)Cc3ccc(C(F)(F)F)cc3)cs2)nc1 (stereo not given),-98*,.,.,.,.,.
N#Cc1ccccc1NC(=O)c1ccccc1OCC(=O)Nc1ccc2c(c1)oc1ccccc12,21,6%,-17%,.,?,.
COc1ccccc1NC(=O)COc1ccccc1C(=O)c1cnn(-c2ccccc2)c1,22,.,-28%,?,-5%,90%
Cc1ccccc1NC(=O)CCn1cnc2onc(-c3ccc(F)cc3)c2c1=O,-39,?,.,.,.,.
Cc1ccc(S(=O)(=O)/N=C(/Nc2ccc([N+](=O)[O-])cc2[N+](=O)[O-])c2ccccc2)cc1,12,-6%,-6%,.,?,.
CC1CCN(C(=O)c2ccc(S(=O)(=O)Cc3ccccc3F)c([N+](=O)[O-])c2)CC1,-76*,?,?,?,?,0%
CCc1ccc(C2c3[nH]c4ccccc4c3CCN2C(=O)c2ccc(=O)n(C)n2)cc1 (stereo not given),36,?,0%,?,11µM*,8.3µM*
CCCC(=O)c1c(C)c2ccccc2n1C,-12,?,-1%,3.3µM*,1%,-12%
O=C(CCc1nc2ccccc2s1)N1CCN(S(=O)(=O)c2cccs2)CC1,-1,-8%,-21%,13µM*,-8%,?
CC(C)(C)c1ccc(OCC(O)CN2CCc3ccccc3C2)cc1 (stereo not given),-63*,.,?,.,.,.
O=C(O)C(Cc1ccccc1)N1C(=O)c2ccccc2C1=O (stereo not given),-1,6%,8%,15µM*,-6%[46.1 µM],.
CC(C)C[C@@H](COCc1ccc([N+](=O)[O-])cc1)N1CCN(C(=O)c2ccc(C(F)(F)F)cc2)CCC1=O,-12,.,.,.,.,.
C=C1CC[C@@H]2[C@](C)(CO)[C@H](O)CC[C@@]2(C)[C@@H]1C/C=C1/C(=O)OCC1O (stereo not given in full),-77*,.,1%,.,.,.
CCN1CCN(c2cc(C)c3cc(NC(=O)c4ccc(Br)o4)ccc3n2)CC1,28,-20%,?,25%,?,2.3µM*
O=C(NC(=S)Nc1ccc(N2CCOCC2)cc1)c1ccc(Cl)cc1,-1,-2%,1%,22%,?,16%
Cc1nc2nc[nH]n2c(=O)c1CCC(=O)Nc1ccc(F)cc1,-2,20%[46.1 µM],.,.,16%[46.1 µM],.
COC(=O)C1[C@H]2[C@@H]3[C@H](c4ccc(C)o4)Nc4ccc(Cl)cc4[C@@H]3N(C(=O)OC(C)(C)C)[C@@H]12 (stereo not given in full),-36,.,.,.,.,.
CCOC(=O)Cc1csc(NC(=S)NC(=O)c2ccc(Cl)cc2)n1,-84*,-2%,-5%,?,4%[46.1 µM],?
SMILES,HCMV inh,Lassa entry inh,HCV inhibitor,Pf growth 96h,Marburg entry inh,Pf growth 48h
CCOc1ccccc1CNC(=O)CN1C(=O)C2CCCCN2c2ccc(C(=O)N(C)C)cc21 (stereo not given),12,-3%[46.1 µM],.,.,.,.
Cc1cccc(S(=O)(=O)NC(=O)C2(C)CCN2C(=O)Cc2cc(F)ccc2F)c1 (stereo not given),-7,.,.,.,.,.
CC(=O)Nc1ccc(N2CCCC(C)C2)c([N+](=O)[O-])c1 (stereo not given),?,0%,3.2µM*,-1%,5%,-19%
CC(C)(C)c1ccc(-c2nc(NCc3cccnc3)c3ccccc3n2)cc1,-72*,?,11µM*,17%,?,?
CCOC(=O)c1cnc(Nc2nc3ccccc3o2)nc1CSC(=S)N(CC)CC,-64*,?,21%,?,1%,?
CCOC(=O)N1CCc2c(sc3c2c(=O)n(-c2ccc(Cl)cc2)c(=O)n3CC(C)C)C1,-65*,-15%[46.1 µM],.,.,9%[46.1 µM],.
COc1ccc(N(CC(=O)Nc2cc(C)on2)S(=O)(=O)c2cc(C)ccc2C)cc1,-91*,-26%,-16%,-28%,?,-18%
CC(=O)Nc1ccc(N2CCC(C)CC2)c([N+](=O)[O-])c1,?,1%[46.1 µM],13%,4%,7%[46.1 µM],-19%
O=C(OC1CCCCC1)c1ccc(NC(=O)c2ccco2)cc1,-25,?,?,2.9µM*,12%,?
CN(C)c1ccc(Nc2ncnc3c2c(-c2ccccc2)cn3-c2cccc(Cl)c2)cc1,?,3%[46.1 µM],.,.,.,.
CCNC(=O)c1ccc(CSc2ccc(Cl)cc2)cc1,45,3%,?,?,-11%,4.7µM*
Cc1cn2c(=O)cc(COC(=O)c3ccc(NC(=O)COc4ccc(C)c(C)c4)cc3)nc2s1,-1,5%[46.1 µM],.,.,.,.
O=C(COc1ccccc1Cl)Nc1ccccc1C(=O)N1CCCCC1,85,1%,10%,2%,4%,44%
COc1ccc(SCCc2nnc(-c3ccccc3)o2)cc1,-98*,.,-5%,5%,.,9%
C/C=C(\C)C(=O)NCCN1C2=NC[C@@H](Cc3ccccc3)N2C[C@H]1Cc1ccc(O)cc1,-25,.,15%,17%,.,31%
NS(=O)(=O)c1ccc(CCNC(=O)c2ccc([N+](=O)[O-])s2)cc1,-100*,?,?,?,?,?
O=C(O)c1ccccc1NS(=O)(=O)c1cccc2cccnc12,21,12%,16%,.,0%,-8%
CC(C)C(NC(=O)c1ccco1)C(=O)NCC(c1ccco1)N1CCCCC1 (stereo not given),-16,9%,9%,2.1µM*,-23%,?
N#Cc1sc(NCc2ccccc2)nc1Cl,2,?,-4%,?,?,-3%
COc1ccccc1Oc1ccc(NC(=O)c2ccc(Cl)cc2)cc1,-25,-4%,2.8µM*,?,-14%,?
COc1ccc(Br)cc1C(=O)Nc1cccc2ncccc12,-39,17%,10µM*,-7%,?,1%
